Assay results reported in PubChem BioAssay (Tox21).
“And” between values parts separate entries of the source, which are not always exact repeats. Equal values may be shown once. Records with an inconclusive call do not appear. A call without a number means that no potency is given here. Some compounds were tested as several samples or in several runs, with calls that do not always agree. The source made the active and inactive calls. Unless noted, the call rests on the fitted dose curve; in most records, active means well fitted curve in the direction sought with a large enough effect in the repeat runs; inconclusive means weak or mixed curves; inactive means no such curve, though single readings can be large; an effect the other way counts as inactive or inconclusive.

Experiments:
[1] = A CellTox Green Cytotoxicity Assay to monitor cytotoxicity in HEK293 cells - 32 hour (AID 1224881); further: nearly all actives have a fitted effect of over 40% in size; further: potency means the concentration at half of the fitted maximal effect
Procedure, shortened: (§1)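 Fluorescence intensity, read at 0, 8, 16, 24, 32 and 40 h of compound treatment, reflected dye binding to DNA of dead HEK293 cells; compounds (23 nL, DMSO) were added 5 h after plating cells with reagent.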

[2] = A CellTox Green Cytotoxicity Assay to monitor cytotoxicity in HepG2 cells - 0 hour (AID 1224882); further: nearly all actives have a fitted effect of over 35% in size; further: potency means the concentration at half of the fitted maximal effect
Procedure, shortened: (§2)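 Using 1536-well format, dye-containing HepG2 suspension was seeded, allowed 5 h at 37 C/5% CO2, dosed by pintool with compounds, positive and negative controls, and imaged for fluorescence across 40 h.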

[3] = A CellTox Green Cytotoxicity Assay to monitor cytotoxicity in HepG2 cells - 32 hour (AID 1224883); further: nearly all actives have a fitted effect of over 50% in size; further: potency means the concentration at half of the fitted maximal effect
Procedure, shortened: as §2

[4] = A CellTox Green Cytotoxicity Assay to monitor cytotoxicity in HEK293 cells - 8 hour (AID 1224884); further: potency means the concentration at half of the fitted maximal effect; nearly all actives have a fitted effect of over 35% in size
Procedure, shortened: as §1

[5] = A CellTox Green Cytotoxicity Assay to monitor cytotoxicity in HEK293 cells - 16 hour (AID 1224888); further: nearly all actives have a fitted effect of over 35% in size; further: potency means the concentration at half of the fitted maximal effect
Procedure, shortened: as §1

[6] = A CellTox Green Cytotoxicity Assay to monitor cytotoxicity in HepG2 cells - 8 hour (AID 1224890); further: nearly all actives have a fitted effect of over 45% in size; further: potency means the concentration at half of the fitted maximal effect
Procedure, shortened: as §2

[7] = qHTS assay to identify small molecule antagonists of the estrogen receptor alpha (ER-alpha) signaling pathway using the BG1 cell line in the presence of 0.1 nM 17-beta-estradiol - cell viability counter screen (AID 1259241); further: nearly all actives have a fitted effect of over 40% in size; further: potency means the concentration at half of the fitted maximal effect
Procedure, shortened: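 Measures cytotoxicity alongside the ER-alpha antagonist readout: VM7Luc4E2 cells, charcoal-stripped serum, 0.1 nM 17beta-estradiol final, 22 hr compound incubation at 37C, CellTiter-Fluor fluorescence.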

[8] = qHTS assay to identify small molecule antagonists of the androgen receptor (AR) signaling pathway using the MDA cell line in the presence of 0.5 nM R1881 - cell viability counter screen (AID 1259242); further: nearly all actives have a fitted effect of over 45% in size; further: potency means the concentration at half of the fitted maximal effect
Procedure, shortened: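 Viability of MDA-kb2 cells was multiplexed with the luciferase AR readout; after 16 hr with compounds and R1881 at 0.5 nM final, CellTiter-Fluor fluorescence was recorded.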

[9] = target: Estrogen receptor (Homo sapiens) (UniProt P03372); test: qHTS assay to identify small molecule antagonists of the estrogen receptor alpha (ER-alpha) signaling pathway using the BG1 cell line in the presence of 0.1 nM 17-beta-estradiol (AID 1259244); further: nearly all actives have a fitted effect of over 50% in size; further: potency means the concentration at half of the fitted maximal effect
Chain of Estrogen receptor (Homo sapiens) (P03372 whole entry, looked up): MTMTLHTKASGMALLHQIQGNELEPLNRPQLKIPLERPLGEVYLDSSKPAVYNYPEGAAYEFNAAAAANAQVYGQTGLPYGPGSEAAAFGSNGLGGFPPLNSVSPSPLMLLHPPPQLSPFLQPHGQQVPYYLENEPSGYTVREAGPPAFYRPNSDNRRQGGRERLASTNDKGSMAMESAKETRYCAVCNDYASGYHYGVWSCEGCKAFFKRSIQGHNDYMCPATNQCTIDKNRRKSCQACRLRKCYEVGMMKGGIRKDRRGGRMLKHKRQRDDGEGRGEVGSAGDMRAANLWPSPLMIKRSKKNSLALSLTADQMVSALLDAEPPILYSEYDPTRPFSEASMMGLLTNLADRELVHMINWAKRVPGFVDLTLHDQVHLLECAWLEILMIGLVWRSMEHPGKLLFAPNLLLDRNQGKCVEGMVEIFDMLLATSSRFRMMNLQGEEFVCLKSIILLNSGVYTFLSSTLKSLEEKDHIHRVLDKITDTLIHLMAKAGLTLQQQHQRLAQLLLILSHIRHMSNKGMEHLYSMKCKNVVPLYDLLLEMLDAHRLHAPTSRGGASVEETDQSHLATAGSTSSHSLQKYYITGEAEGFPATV
Procedure, shortened: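 Estradiol at 0.1 nM (final) stimulates the endogenous ER-alpha of VM7Luc4E2 cells carrying an ERE-driven luciferase; compounds are co-incubated 22 h at 37C and luciferase output quantified by luminescence.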

[10] = qHTS assay to identify small molecule phospholipidosis (PLD) inducers (AID 1259344; active means well fitted curve in the direction sought with a large enough effect; an effect the other way counts as inactive or inconclusive)
Procedure, shortened: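 HepG2 cells grown on collagen I take up LipidTOX Red while exposed to compound for 24 h; after fixation they are imaged at 20x and pit metrics are extracted.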

[11] = qHTS assay to identify small molecule HDAC inhibitors (AID 1259364);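 further: wild-type HCT-116 cells with endogenous class I/II HDAC activity; top concentration of the series differs between compounds; nearly all actives have a fitted effect of over 45% in size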
Procedure, shortened: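 Read-out: luminescence of HDAC-Glo I/II reagent, 30 min RT, reflecting class I/II deacetylase activity in whole HCT-116 cells pre-exposed 2 h to DMSO-dissolved compounds.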

[12] = qHTS assay to identify small molecule HDAC inhibitors - cell viability counter screen (AID 1259365); further: nearly all actives have a fitted effect of over 50% in size; further: potency means the concentration at half of the fitted maximal effect
Procedure, shortened: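 Following a 2hr exposure of overnight-plated wild-type HCT-116 cells to DMSO-delivered compounds, CellTiter-Glo was added and luminescence recorded after 30min at room temperature.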

[13] = qHTS assay to identify small molecule agonists of the sonic hedgehog signaling (Shh) pathway - cell viability counter screen (AID 1259366); further: nearly all actives have a fitted effect of over 50% in size; further: potency means the concentration at half of the fitted maximal effect
Procedure, shortened: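 After a 4hr attachment at 37C, NIH/3T3 cells bearing an integrated Gli1-driven luciferase reporter were dosed with compounds. Treatment lasted 24hr, with the final hour including CellTiter-Fluor for a fluorescence viability measurement.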

[14] = qHTS assay to identify small molecule antagonists of the sonic hedgehog signaling (Shh) pathway - cell viability counter screen (AID 1259367); further: nearly all actives have a fitted effect of over 55% in size; further: potency means the concentration at half of the fitted maximal effect
Procedure, shortened: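 After a 4 hr settling period, 3T3 Gli1-Luc cells were treated with DMSO-dissolved chemicals and conditioned medium, kept 24 hr at 37C in 5% CO2, and assayed for viability by CellTiter-Fluor fluorescence following 1 hr reagent incubation.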

[15] = qHTS RealTime-Glo MT Cell Viability Assay in HEK293 cells - 24 hour (AID 1224886); further: nearly all actives have a fitted effect of over 50% in size; further: potency means the concentration at half of the fitted maximal effect
Procedure, shortened: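 Luminescence generated by NanoLuc from substrate produced by living HEK293 cells served as the viability signal. Each value reflects the reading at its stated time point during continuous 40 h compound exposure at 37 C.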

[16] = qHTS RealTime-Glo MT Cell Viability Assay in HepG2 cells - 0 hour (AID 1224889); further: nearly all actives have a fitted effect of over 50% in size
Procedure, shortened: (§3)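 Tox21 10K library screened in qHTS format on HepG2 cells carrying RealTime-Glo reagents. Compounds were added after a 5 h preincubation, and the luminescent signal from continuous culture was measured repeatedly during 40 h treatment.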

[17] = target: Androgen receptor (Homo sapiens) (UniProt P10275); test: qHTS assay to identify small molecule antagonists of the androgen receptor (AR) signaling pathway using the MDA cell line in the presence of 0.5 nM R1881 (AID 1259243); further: nearly all actives have a fitted effect of over 50% in size; further: potency means the concentration at half of the fitted maximal effect
Chain of Androgen receptor (Homo sapiens) (P10275 whole entry, looked up): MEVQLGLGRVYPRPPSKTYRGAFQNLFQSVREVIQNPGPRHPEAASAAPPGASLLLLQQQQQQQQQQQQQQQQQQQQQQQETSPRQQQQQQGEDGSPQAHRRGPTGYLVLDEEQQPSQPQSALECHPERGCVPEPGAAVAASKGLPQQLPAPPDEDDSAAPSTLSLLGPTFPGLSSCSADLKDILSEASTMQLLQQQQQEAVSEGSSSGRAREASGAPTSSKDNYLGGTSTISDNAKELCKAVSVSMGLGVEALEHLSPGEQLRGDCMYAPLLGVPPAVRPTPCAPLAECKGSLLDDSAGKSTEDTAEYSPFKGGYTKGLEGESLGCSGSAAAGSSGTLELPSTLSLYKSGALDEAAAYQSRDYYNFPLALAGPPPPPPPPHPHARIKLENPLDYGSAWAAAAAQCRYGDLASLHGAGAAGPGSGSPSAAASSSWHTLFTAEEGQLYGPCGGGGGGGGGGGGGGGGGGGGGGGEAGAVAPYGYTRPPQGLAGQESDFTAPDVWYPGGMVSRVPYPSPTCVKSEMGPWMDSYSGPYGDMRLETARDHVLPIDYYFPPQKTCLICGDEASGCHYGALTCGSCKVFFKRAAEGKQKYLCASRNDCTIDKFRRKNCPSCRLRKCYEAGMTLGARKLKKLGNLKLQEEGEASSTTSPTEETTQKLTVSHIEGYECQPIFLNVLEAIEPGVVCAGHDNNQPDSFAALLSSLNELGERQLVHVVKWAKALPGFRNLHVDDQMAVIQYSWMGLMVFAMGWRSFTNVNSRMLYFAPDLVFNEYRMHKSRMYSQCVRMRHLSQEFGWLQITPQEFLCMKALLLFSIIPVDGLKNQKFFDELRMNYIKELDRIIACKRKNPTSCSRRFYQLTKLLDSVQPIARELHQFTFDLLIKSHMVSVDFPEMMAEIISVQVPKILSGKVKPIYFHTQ
Procedure, shortened: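 Reporter cells cultured without CO2 receive test chemicals, then 0.5 nM R1881 final; after 16 hr at 37C, ONE-Glo is added and light output recorded.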

[18] = qHTS assay to identify small molecule agonists of the sonic hedgehog signaling (Shh) pathway (AID 1259368; calls by dose curve;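 further: NIH/3T3-derived 3T3Gli1-Luc cells carrying a stable Gli1-driven firefly luciferase reporter; series mostly up to about 92 µM; nearly all actives have a fitted effect of over 15% in size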)
Procedure, shortened: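 A Gli1 transcriptional response element controlled firefly luciferase in 3T3Gli1-Luc cells. Compounds and a positive control were added 4 hr after plating, and cells were incubated a further 24 hr at 37 C before luminescence detection.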

[19] = qHTS RealTime-Glo MT Cell Viability Assay in HepG2 cells - 16 hour (AID 1224885); further: nearly all actives have a fitted effect of over 50% in size; further: potency means the concentration at half of the fitted maximal effect
Procedure, shortened: as §3

[20] = qHTS RealTime-Glo MT Cell Viability Assay in HEK293 cells - 8 hour (AID 1224887); further: nearly all actives have a fitted effect of over 50% in size; further: potency means the concentration at half of the fitted maximal effect
Procedure, shortened: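 Viable HEK293 cells reduce a cell-permeant prosubstrate; the product diffuses out and is consumed by NanoLuc in the medium to give light. Compounds went in after a 5 h incubation and plates were read over the treatment course.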

| Structure (SMILES) | Potency [1] | Potency [2] | Potency [3] | Potency [4] | Potency [5] | Potency [6] | Potency [7] | Potency [8] | Potency [9] | Potency [10] | Potency [11] | Potency [12] | Potency [13] | Potency [14] | Potency [15] | Potency [16] | Potency [17] | Potency [18] | Potency [19] | Potency [20] |
| --- | --- | --- | --- | --- | --- | --- | --- | --- | --- | --- | --- | --- | --- | --- | --- | --- | --- | --- | --- | --- |
| N/C(=N\N=C\c1ccc(Cl)cc1)N/N=C/c1ccc(Cl)cc1 | 23.9 µM (active) | inactive | 23.9 µM (active) | 23.9 µM (active) | 23.9 µM (active) | 21.3 µM (active) | inactive | inactive | inactive | inactive | inactive | inactive | inactive | inactive | – | – | – | – | – | – |
| CC[C@@]1(O)C(=O)OCc2c1cc1n(c2=O)Cc2c-1nc1ccccc1c2/C=N/OC(C)(C)C | inactive | inactive | 1.07 µM (active) | – | inactive | inactive | inactive | inactive | – | – | inactive | inactive | – | inactive | 0.0239 µM (active) | inactive | 0.133 µM (active) | inactive | – | – |
| CC(C)C(C)(C)C(C)(C)C(C)(C)S | inactive | inactive | inactive | – | – | inactive | inactive | inactive | inactive | inactive | inactive | inactive | inactive | inactive | inactive | – | inactive | inactive | inactive | – |
| NC(=O)CC[C@@H]1NC(=O)[C@H](Cc2ccccc2)NC(=O)[C@H](Cc2ccc(O)cc2)NC(=O)CCSSC[C@@H](C(=O)N2CCC[C@H]2C(=O)N[C@@H](CCCN=C(N)N)C(=O)NCC(N)=O)NC(=O)[C@H](CC(N)=O)NC1=O | inactive | inactive | inactive | – | inactive | inactive | inactive | inactive | – | inactive | – | inactive | inactive | inactive | inactive | inactive | – | inactive | – | inactive |
| CCC(C)Nc1ccc(NC(C)CC)cc1 (stereo not given) | 12.5 µM (active) | inactive | 19.9 µM (active) | – | 39.7 µM (active) | – | 9.88 µM (active) | 24.8 µM (active) | 2.48 µM (active) | – | inactive | 24.8 µM (active) | 11.1 µM (active) | 19.7 µM (active) | 4.45 µM (active) | – | 1.57 µM (active) | inactive | 17.7 µM (active) | 4.99 µM (active) |
| Cc1ccc2oc(CN(Cc3ccccc3)C(=O)Nc3c(F)cc(F)cc3F)c(-c3ccc(Cl)cc3)c2c1 | inactive | inactive | inactive | – | inactive | inactive | inactive | inactive | inactive | – | – | inactive | inactive | inactive | inactive | inactive | – | – | – | inactive |
| CSc1cnc(C)cn1 | 89.4 µM (active) | 56.4 µM (active) | 63.3 µM (active) | – | 89.4 µM (active) | 56.4 µM (active) | inactive | inactive | inactive | – | inactive | inactive | inactive | inactive | inactive | inactive | – | inactive | – | inactive |
| C[C@@H](NCCCc1cccc(C(F)(F)F)c1)c1cccc2ccccc12 | 23.9 µM (active) | inactive | 15.1 µM (active) | – | – | 21.3 µM (active) | inactive | 23.7 µM (active) | – | inactive | inactive | inactive | – | – | 23.9 µM (active) | – | 18.8 µM (active) | – | 21.3 µM (active) | 23.9 µM (active) |
| CCN(Cc1cccnc1)C(=O)c1cccc(Cl)c1[C@]1(C)C(=O)N(Cc2ccc(OC)cc2OC)c2ccc(Cl)cc21 | inactive | inactive | inactive | – | inactive | inactive | inactive | inactive | 64.1 µM (active) | – | inactive | inactive | – | – | 20.4 µM (active) | inactive | 57.1 µM (active) | inactive | – | 20.4 µM (active) |
| CC(C)(C)CC(C)(C)c1ccc(OCCOCC[N+](C)(C)Cc2ccccc2)cc1 | 38.9 µM (active) and 21.3 µM (active) | inactive | 27.5 µM (active) and 15.1 µM (active) | – | – | 26.8 µM (active) | inactive | 43.2 µM (active) and 21.1 µM (active) | – | inactive | inactive | inactive | 48.5 µM (active) | 61.1 µM (active) and inactive | 19.5 µM (active) and 9.52 µM (active) | inactive | – | inactive | 54.9 µM (active) and 21.3 µM (active) | – |
| CCCCN1C(=O)[C@@H]([C@H](O)C2CCCCC2)NC(=O)C12CCN(Cc1ccc(Oc3ccc(C(=O)O)cc3)cc1)CC2 | inactive | inactive | inactive | – | – | inactive | inactive | – | – | – | inactive | inactive | – | – | inactive | inactive | – | inactive | inactive | inactive |
| Cc1cccc(N(C)C(=S)Oc2ccc3c(c2)C2CCC3C2)c1 (stereo not given) | inactive | inactive | inactive | – | inactive | inactive | inactive | inactive | inactive | – | inactive | inactive | inactive | inactive | inactive | inactive | – | inactive | – | inactive |
| C[n+]1ccn(Cc2ccccc2)c1 | inactive | inactive | inactive | – | inactive | inactive | inactive | inactive | – | – | inactive | inactive | – | inactive | inactive | inactive | – | inactive | – | inactive |
